Targets with a hit are over-represented here; the source holds about 7,900 in all. About 0.6% of all pairs of compound and target were hits.
Experiments:
Test in all cases: log2 fold change, soluble protein after heating vs DMSO (PISA); higher = thermal stabilisation; K562 cells, 10 uM, 30 min; active = over 0.2 and 3.5 SD of the protein, either way, in both replicates (recomputed)
[1] = compound: C1=CC=C(C=C1)[C@H](COC2=CC3=C(C=C2)NC(=O)N3)NC(=O)C4=CC=CN(C4=O)CC5=CC(=C(C=C5)F)F
In short: (§1)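 Quantification of soluble protein used TMTpro 16plex LC-MS/MS, with channel sums equalised. Samples were the supernatant after 21,000xg for 90 min of pooled aliquots from K562 cells (2×10^6 cells/mL) treated with 10 μM compound for 30 min, heated for 3 min over 48°C-58°C, and extracted in PBS with 0.5% NP-40 at 4°C. Values, from duplicates, describe thermal stability against control samples on a log2 fold-change scale.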

[2] = compound: CC1=C(SC2=C1C(=N[C@H](C3=NN=C(N32)C)CC(=O)N)C4=CC=C(C=C4)Cl)C
In short: as §1

[3] = compound: CC1=C2C(=CC=C1)N=C(N(C2=O)C3=CC=CC=C3C)CN4C=NC5=C(N=CN=C54)N
In short: as §1

[4] = compound: Cc1sc2c(c1C)C(c1ccc(Cl)cc1)=N[C@@H](CC(=O)OC(C)(C)C)c1nnc(C)n1-2
In short: as §1

[5] = compound: c1ccc([C@@H]2C[C@H]2NC2CCNCC2)cc1
In short: as §1

Measured: log2 fold change

OSTC (UniProt Q9NRP0)
inactive: [1] -0.031 | [2] 0.048 | [3] 0.063 | [4] -0.213 | [5] 0.048

NNMT (UniProt P40261)
inactive: [1] 0.021 | [2] 0.051 | [3] 0.078 | [4] -0.009 | [5] -0.055

NEMP1 (UniProt O14524)
inactive: [1] 0.015 | [2] -0.003 | [3] 0.036 | [4] 0.048 | [5] -0.018

OTULIN (UniProt Q96BN8)
inactive: [1] -0.07 | [2] -0.019 | [3] 0.124 | [4] 0.005 | [5] 0.005

OSTM1 (UniProt Q86WC4)
inactive: [1] 0.023 | [2] 0.036 | [3] 0.058 | [4] -0.091 | [5] -0.013

NOL11 (UniProt Q9H8H0)
inactive: [1] 0.007 | [2] 0 | [3] -0.008 | [4] -0.014 | [5] 0.025

NCKAP1 isoform 2 (UniProt Q9Y2A7)
Chain of UniProt Q9Y2A7 (Q9Y2A7 whole entry, looked up): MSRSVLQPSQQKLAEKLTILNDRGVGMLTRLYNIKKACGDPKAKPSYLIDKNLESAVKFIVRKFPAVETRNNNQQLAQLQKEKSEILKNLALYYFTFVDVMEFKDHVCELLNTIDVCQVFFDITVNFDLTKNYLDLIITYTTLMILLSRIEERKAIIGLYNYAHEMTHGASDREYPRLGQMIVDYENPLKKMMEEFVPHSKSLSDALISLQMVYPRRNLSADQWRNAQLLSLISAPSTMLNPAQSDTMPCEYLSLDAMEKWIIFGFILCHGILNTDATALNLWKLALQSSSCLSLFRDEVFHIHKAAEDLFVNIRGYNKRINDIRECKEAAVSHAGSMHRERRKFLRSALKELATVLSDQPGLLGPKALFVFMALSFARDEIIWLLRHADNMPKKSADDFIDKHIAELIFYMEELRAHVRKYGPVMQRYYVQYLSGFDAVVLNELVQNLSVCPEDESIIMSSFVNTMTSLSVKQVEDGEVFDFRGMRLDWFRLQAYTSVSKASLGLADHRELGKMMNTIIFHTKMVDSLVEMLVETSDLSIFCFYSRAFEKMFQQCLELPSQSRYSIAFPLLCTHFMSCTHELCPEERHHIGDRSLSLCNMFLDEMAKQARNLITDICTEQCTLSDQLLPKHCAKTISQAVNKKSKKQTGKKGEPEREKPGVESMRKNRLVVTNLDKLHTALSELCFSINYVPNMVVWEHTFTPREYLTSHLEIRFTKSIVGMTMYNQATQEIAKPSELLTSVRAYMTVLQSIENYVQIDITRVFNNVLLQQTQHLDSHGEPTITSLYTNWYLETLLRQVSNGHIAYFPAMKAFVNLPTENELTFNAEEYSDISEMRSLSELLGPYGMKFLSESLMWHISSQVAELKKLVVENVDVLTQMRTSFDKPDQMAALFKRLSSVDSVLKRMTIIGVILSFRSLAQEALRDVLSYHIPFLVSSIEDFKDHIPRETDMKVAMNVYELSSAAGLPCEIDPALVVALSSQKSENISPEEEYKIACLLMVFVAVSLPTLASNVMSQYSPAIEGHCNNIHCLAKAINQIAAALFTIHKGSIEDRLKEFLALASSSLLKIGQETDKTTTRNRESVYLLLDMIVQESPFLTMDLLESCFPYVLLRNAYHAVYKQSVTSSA
inactive: [1] -0.037 | [2] 0.035 | [3] 0.003 | [4] 0.007 | [5] -0.004

NUDT16 (UniProt Q96DE0)
inactive: [1] 0.029 | [2] 0.085 | [3] -0.045 | [4] -0.075 | [5] -0.006

NUP160 (UniProt Q12769)
inactive: [1] -0.013 | [2] 0.043 | [3] 0.038 | [4] 0.014 | [5] 0.044

MPHOSPH10 (UniProt O00566)
inactive: [1] 0.023 | [2] -0.279 | [3] -0.206 | [4] 0.094 | [5] -0.024

NR2C2AP isoform 2 (UniProt Q86WQ0)
Chain of UniProt Q86WQ0 (Q86WQ0 whole entry, looked up): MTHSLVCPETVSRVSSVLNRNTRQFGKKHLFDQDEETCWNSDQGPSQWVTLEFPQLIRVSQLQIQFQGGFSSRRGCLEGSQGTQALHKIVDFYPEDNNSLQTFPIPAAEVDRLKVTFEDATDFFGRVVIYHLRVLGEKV
inactive: [1] -0.016 | [2] 0.043 | [3] 0.081 | [4] -0.067 | [5] 0.032

NCOA7 (UniProt Q8NI08)
inactive: [1] 0.03 | [2] 0.093 | [3] 0.036 | [4] 0.016 | [5] -0.058

NDUFA4 (UniProt O00483)
inactive: [1] 0 | [2] 0.005 | [3] 0.014 | [4] -0.031 | [5] 0.046

OTUD4 (UniProt Q01804)
inactive: [1] 0.033 | [2] -0.034 | [3] -0.05 | [4] 0.111 | [5] 0.011

NDUFA12 (UniProt Q9UI09)
Chain of UniProt Q9UI09 (Q9UI09 whole entry, looked up): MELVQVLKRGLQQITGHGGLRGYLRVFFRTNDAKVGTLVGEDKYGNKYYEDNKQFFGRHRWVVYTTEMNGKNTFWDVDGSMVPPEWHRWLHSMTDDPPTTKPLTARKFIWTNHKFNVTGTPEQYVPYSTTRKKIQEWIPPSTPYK
inactive: [1] -0.046 | [2] 0.126 | [3] 0.145 | [4] -0.086 | [5] -0.051

NOLC1 isoform 2 (UniProt Q14978)
inactive: [1] 0 | [2] -0.029 | [3] 0.002 | [4] -0.012 | [5] 0.108

NELFA (UniProt Q9H3P2)
inactive: [1] -0.016 | [2] 0.213 | [3] 0.056 | [4] -0.07 | [5] 0.035

NDUFA7 (UniProt O95182)
inactive: [1] 0.007 | [2] 0.002 | [3] 0.007 | [4] 0.008 | [5] 0.034

ORC3 isoform 2 (UniProt Q9UBD5)
inactive: [1] -0.098 | [2] 0.032 | [3] 0.107 | [4] 0.013 | [5] -0.079

NARS2 (UniProt Q96I59)
inactive: [1] 0 | [2] 0.057 | [3] 0.059 | [4] 0 | [5] -0.027

MRPS22 (UniProt P82650)
inactive: [1] -0.016 | [2] 0.05 | [3] -0.037 | [4] 0.087 | [5] -0.063

NA, A0A494C071
inactive: [1] -0.172 | [2] -0.016 | [3] 0.236 | [4] 0.07 | [5] 0.072

NIPSNAP3B (UniProt Q9BS92)
inactive: [1] 0.045 | [2] -0.031 | [3] 0.017 | [4] -0.021 | [5] 0.099

MYL12B (UniProt O14950)
inactive: [1] 0.028 | [2] 0.054 | [3] 0.009 | [4] -0.025 | [5] -0.077

NUDT21 (UniProt O43809)
inactive: [1] 0.013 | [2] 0.021 | [3] 0.011 | [4] -0.01 | [5] 0.001

MRPS25 (UniProt P82663)
inactive: [1] -0.002 | [2] -0.05 | [3] -0.067 | [4] 0.059 | [5] 0.014

NCAPD2 (UniProt Q15021)
Chain of UniProt Q15021 (Q15021 whole entry, looked up): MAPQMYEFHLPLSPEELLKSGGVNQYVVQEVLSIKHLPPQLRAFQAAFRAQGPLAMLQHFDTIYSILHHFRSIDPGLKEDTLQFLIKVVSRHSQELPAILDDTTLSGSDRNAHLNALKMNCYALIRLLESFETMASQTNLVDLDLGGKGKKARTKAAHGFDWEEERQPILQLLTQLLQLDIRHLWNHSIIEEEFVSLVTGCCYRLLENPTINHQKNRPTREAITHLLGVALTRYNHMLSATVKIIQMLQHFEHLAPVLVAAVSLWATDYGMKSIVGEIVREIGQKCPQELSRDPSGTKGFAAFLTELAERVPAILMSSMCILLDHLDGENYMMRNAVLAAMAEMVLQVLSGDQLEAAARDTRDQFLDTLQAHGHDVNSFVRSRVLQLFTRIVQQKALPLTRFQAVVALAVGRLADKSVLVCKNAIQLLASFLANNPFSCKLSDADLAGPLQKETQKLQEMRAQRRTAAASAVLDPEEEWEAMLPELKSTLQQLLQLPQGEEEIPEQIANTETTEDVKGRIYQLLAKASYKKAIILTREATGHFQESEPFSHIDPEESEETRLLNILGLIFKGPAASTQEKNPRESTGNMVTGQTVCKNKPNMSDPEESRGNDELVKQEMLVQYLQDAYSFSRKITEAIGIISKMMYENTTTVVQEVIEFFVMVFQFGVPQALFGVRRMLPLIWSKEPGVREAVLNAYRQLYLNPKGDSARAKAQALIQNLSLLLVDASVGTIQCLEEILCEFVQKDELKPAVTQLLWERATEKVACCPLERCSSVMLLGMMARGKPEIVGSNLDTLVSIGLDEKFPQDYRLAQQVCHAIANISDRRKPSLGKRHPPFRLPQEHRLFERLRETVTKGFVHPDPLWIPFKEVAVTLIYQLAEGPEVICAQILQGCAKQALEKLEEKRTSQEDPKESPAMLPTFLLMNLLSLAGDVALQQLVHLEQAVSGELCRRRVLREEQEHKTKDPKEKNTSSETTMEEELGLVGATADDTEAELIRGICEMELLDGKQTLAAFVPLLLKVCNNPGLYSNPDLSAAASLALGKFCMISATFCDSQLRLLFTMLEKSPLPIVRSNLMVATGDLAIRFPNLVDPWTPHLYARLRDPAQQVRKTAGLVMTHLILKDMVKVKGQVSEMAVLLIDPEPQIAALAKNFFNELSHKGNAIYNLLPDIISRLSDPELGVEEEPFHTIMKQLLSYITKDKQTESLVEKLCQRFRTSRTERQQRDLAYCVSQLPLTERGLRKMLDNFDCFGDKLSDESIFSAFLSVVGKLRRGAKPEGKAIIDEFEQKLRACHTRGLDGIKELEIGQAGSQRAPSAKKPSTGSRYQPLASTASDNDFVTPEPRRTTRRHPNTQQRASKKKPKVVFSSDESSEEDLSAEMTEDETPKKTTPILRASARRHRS
inactive: [1] -0.078 | [2] 0.04 | [3] 0.044 | [4] 0.016 | [5] 0.007

NCAPH (UniProt Q15003)
inactive: [1] -0.067 | [2] 0.011 | [3] 0.109 | [4] -0.007 | [5] 0.001

NUMA1 (UniProt Q14980)
inactive: [1] 0.027 | [2] -0.05 | [3] -0.009 | [4] 0.022 | [5] 0.014

NDUFB1 (UniProt O75438)
inactive: [1] -0.004 | [2] -0.059 | [3] -0.056 | [4] -0.138 | [5] 0.055

MRPL47 (UniProt Q9HD33)
inactive: [1] 0.042 | [2] -0.108 | [3] -0.131 | [4] 0.087 | [5] -0.01

MLST8 (UniProt Q9BVC4)
Chain of UniProt Q9BVC4 (Q9BVC4 whole entry, looked up): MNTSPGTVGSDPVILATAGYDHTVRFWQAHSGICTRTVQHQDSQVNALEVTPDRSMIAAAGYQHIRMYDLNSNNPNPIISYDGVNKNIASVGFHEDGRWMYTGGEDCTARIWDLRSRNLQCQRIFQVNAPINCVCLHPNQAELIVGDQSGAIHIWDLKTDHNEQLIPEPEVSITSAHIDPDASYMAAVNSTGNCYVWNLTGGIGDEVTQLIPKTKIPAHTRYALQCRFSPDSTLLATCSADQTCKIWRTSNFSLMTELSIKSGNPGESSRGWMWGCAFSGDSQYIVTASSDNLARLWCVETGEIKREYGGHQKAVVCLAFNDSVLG
inactive: [1] -0.038 | [2] 0.062 | [3] 0.082 | [4] -0.05 | [5] -0.071

NRF1 isoform 4 (UniProt Q16656)
inactive: [1] -0.045 | [2] 0.001 | [3] 0.085 | [4] -0.043 | [5] -0.039

MSH6 (UniProt P52701)
Chain of UniProt P52701 (P52701 whole entry, looked up): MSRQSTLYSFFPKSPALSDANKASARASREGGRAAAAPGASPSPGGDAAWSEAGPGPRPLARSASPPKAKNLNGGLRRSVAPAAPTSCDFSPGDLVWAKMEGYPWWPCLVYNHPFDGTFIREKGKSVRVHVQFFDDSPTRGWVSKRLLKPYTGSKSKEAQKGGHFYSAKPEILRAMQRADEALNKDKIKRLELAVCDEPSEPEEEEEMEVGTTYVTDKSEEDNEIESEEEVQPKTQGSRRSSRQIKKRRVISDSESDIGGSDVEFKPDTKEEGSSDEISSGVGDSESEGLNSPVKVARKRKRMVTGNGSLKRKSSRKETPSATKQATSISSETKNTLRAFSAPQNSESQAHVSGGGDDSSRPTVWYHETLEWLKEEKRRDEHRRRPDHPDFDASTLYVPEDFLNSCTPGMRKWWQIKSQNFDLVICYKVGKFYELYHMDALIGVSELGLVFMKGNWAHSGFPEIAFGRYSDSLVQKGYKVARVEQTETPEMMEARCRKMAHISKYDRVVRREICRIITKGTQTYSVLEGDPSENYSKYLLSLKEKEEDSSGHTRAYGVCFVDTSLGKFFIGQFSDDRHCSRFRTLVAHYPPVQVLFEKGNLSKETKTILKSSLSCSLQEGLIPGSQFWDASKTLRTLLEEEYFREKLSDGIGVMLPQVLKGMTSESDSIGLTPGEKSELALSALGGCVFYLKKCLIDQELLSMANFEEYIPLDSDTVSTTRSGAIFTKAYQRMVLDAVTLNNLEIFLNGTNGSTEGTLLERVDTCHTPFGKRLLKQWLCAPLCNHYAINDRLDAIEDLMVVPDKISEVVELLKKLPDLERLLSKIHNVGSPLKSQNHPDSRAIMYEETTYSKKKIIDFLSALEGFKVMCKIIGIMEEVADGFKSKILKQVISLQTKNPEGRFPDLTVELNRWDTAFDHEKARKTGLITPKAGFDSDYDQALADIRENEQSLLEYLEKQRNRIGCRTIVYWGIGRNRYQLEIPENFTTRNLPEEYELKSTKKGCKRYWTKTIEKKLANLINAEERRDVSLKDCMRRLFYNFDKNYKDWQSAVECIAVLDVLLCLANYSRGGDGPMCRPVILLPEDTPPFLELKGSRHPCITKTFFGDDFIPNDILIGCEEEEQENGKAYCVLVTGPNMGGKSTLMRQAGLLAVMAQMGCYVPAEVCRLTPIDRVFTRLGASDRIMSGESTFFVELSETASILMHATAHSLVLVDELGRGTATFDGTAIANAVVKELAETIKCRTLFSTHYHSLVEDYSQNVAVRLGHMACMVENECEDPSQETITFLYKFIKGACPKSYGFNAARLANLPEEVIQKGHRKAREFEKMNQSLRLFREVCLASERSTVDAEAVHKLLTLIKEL
inactive: [1] -0.24 | [2] 0.08 | [3] 0.127 | [4] -0.056 | [5] -0.008

NDUFA6 (UniProt P56556)
Chain of UniProt P56556 (P56556 whole entry, looked up): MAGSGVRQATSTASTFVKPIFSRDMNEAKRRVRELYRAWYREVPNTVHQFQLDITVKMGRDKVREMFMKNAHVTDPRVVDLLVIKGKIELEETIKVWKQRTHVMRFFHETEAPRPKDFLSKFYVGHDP
inactive: [1] -0.017 | [2] 0.121 | [3] 0.104 | [4] -0.067 | [5] -0.039

MTMR14 (UniProt Q8NCE2)
inactive: [1] 0.03 | [2] 0.047 | [3] 0.156 | [4] -0.011 | [5] 0.069

MSH3 (UniProt P20585)
inactive: [1] 0.008 | [2] 0.085 | [3] 0.052 | [4] -0.028 | [5] -0.087

NFE2 (UniProt Q16621)
Chain of UniProt Q16621 (Q16621 whole entry, looked up): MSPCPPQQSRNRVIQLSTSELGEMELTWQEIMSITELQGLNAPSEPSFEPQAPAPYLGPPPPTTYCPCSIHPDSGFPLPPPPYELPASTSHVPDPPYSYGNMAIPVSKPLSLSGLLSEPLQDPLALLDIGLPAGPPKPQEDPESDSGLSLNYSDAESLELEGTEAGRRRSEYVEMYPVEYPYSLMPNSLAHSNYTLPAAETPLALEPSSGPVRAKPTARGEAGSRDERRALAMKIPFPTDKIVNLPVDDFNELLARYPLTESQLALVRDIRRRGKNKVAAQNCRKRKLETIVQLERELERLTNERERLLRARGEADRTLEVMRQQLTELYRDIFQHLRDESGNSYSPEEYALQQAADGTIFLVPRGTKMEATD
inactive: [1] 0.054 | [2] -0.004 | [3] 0.12 | [4] 0.087 | [5] 0.145

NME1 isoform 2 (UniProt P15531)
inactive: [1] 0.095 | [2] 0.142 | [3] 0.069 | [4] 0.033 | [5] -0.108

MOV10 (UniProt Q9HCE1)
inactive: [1] 0.067 | [2] -0.095 | [3] -0.095 | [4] 0.145 | [5] 0.057

MRPS17 (UniProt Q9Y2R5)
inactive: [1] -0.031 | [2] -0.044 | [3] -0.011 | [4] 0.06 | [5] -0.064

MOB3B (UniProt Q86TA1)
inactive: [1] 0 | [2] 0.029 | [3] 0.178 | [4] 0.041 | [5] -0.088
